The results in this text go back to PubChem BioAssay (Tox21).

Structures are written as SMILES. Inconclusive results are not listed. Entries that show only a call come without a potency. Active and inactive are the calls of the source. Calls follow the shape of the dose curve; as a rule, active = well fitted inhibition curve with a large enough effect in the signal ratio in the repeat runs (not every such curve was filed as active); inconclusive = weak or mixed curves, or effect the other way; inactive = no such curve, though single readings can be large or run the other way; the % refers to the signal ratio.
Potency is read from the fitted curve at half-maximal effect.

Chain of Bile acid receptor (Homo sapiens) (Q96RI1 whole entry, looked up): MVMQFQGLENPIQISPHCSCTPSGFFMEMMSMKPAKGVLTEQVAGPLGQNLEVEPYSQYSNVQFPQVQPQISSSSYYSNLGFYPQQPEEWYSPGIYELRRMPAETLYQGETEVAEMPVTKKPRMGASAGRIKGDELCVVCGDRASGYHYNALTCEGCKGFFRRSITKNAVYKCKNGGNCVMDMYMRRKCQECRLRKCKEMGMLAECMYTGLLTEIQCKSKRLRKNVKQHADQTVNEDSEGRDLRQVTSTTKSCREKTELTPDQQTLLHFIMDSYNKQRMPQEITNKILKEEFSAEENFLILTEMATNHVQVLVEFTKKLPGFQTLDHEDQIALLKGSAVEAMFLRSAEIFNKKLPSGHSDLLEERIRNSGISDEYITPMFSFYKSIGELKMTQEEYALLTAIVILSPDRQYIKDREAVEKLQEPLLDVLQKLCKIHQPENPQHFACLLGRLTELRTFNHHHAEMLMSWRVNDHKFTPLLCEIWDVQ

This test concerns the target Bile acid receptor (Homo sapiens) (UniProt Q96RI1). In words: qHTS assay to identify small molecule antagonists of the farnesoid-X-receptor (FXR) signaling pathway (AID 743217). The conditions noted are these: HEK293T FXR-UAS-bla, beta-lactamase ratio, CDCA-stimulated, 16 h; series mostly up to 62.6 µM. The text has this:
U.S. Tox21 Program National Center for Advancing Translational Sciences [NCATS] NIH Chemical Genomics Center [NCGC] U.S. Environmental Protection Agency [EPA] National Institutes of Environmental Health Sciences [NIEHS] National Toxicology Program [NTP] U.S. Food and Drug Administration [FDA] Tox21 Assay Overview: The farnesoid-X-receptor (FXR), a nuclear hormone receptor, is highly expressed in liver, intestine, kidney and adrenal cortex. Natural ligands of FXR are the bile acids (Cholic acid, Chenodeoxy cholic acid etc). FXR is an important regulator of diverse metabolic pathways, including the bile acid homeostasis, lipid and glucose metabolisms. FXR regulates the expression of target genes by binding either as a monomer or as a heterodimer with the retinoid X receptor (RXR). Numerous studies have reported that FXR exerts protective function during cholestasis, diabetes, liver regeneration, and cancer. To identify compounds that inhibit FXR signaling, GeneBLAzer FXR-UAS-bla HEK 293T cell line (Invitrogen, Carlsbad, CA) containing a beta-lactamase reporter gene under the control of a UAS response element was used to screen the Tox21 10K compound library.
Tox21 Assay Protocol Summary: FXR-bla cells were dispensed at 5000 cells/5uL/well in 1536-well black wall/clear bottom plates using a Multidrop Combi (Thermo Fisher Scientific, Waltham, MA) dispenser. After the assay plates were incubated at 37C and 5% CO2 for 5 h, 23 nL of compounds dissolved in DMSO, positive controls or DMSO only was transferred to the assay plate by a Pintool station (Kalypsys, San Diego, CA), followed by addition of 1 uL Chenodeoxycholic acid (50 uM, final concentration in the wells). The assay plates were incubated at 37C for 16 h. After 1 uL of LiveBLAzerTM B/G FRET substrate was added using a Bioraptr Flying Reagent Dispenser (FRD) workstation (Beckman Coulter, Indianapolis, IN), the plates were incubated at room temperature for 2 h, and fluorescence intensity was measured by an Envision plate reader (PerkinElmer, Shelton, CT).
For orientation: In qHTS, concentration-response curves come from the screen itself.
On to `NNC(N)=S`, for which the Potency entry is “inactive”.

`CCc1cccc(CC)c1N(COC)C(=O)CCl`: the Potency result was “inactive”.

As to `CCOC(=S)S`, the Potency result was “inactive”.

As for `NCc1cccnc1`, the Potency entry was “inactive”.

`CCN(CC)C(=O)SCc1ccc(Cl)cc1`: the Potency entry was “inactive”.

For `c1ccc(-c2cccc(-c3ccccc3)c2)cc1`, the Potency result was “inactive”.

With `CCN(CC)N=O`, the Potency result is “inactive”.

As for `CC(C)c1ccc(CO)cc1`, the Potency result was “inactive”.

In the case of `N[C@@H](Cc1ccc(N(CCCl)CCCl)cc1)C(=O)O`, the Potency entry is “inactive”.

As for `N#Cc1cc(Br)c(O)c(Br)c1`, the Potency entry is “inactive”.

As to `Cc1cc(Cl)ccc1OCCCC(=O)O`, the Potency entry is “inactive”.

On to `C#CCOS(=O)OC1CCCCC1Oc1ccc(C(C)(C)C)cc1` (stereo not given), for which the Potency result was “inactive”.

For the compound `N#CC(Br)Br`, the Potency entry was “inactive”.

With `CC(C)=CC1C(C(=O)OCc2coc(Cc3ccccc3)c2)C1(C)C` (stereo not given), the Potency entry is “inactive”.

As to `O=c1oc2ccccc2c(O)c1C(CC(O)c1ccc(-c2ccc(Br)cc2)cc1)c1ccccc1` (stereo not given), the Potency result was “inactive”.

For the compound `CCCCC(CC)COC(=O)Cl` (stereo not given), the Potency result is “inactive”.

With `C=C(C)[C@H]1Cc2c(ccc3c2O[C@@H]2COc4cc(OC)c(OC)cc4[C@@H]2C3=O)O1`, the Potency is 750 nM (active).

For `CCC(C)(c1ccc(O)cc1)c1ccc(O)cc1`, the Potency result is “inactive”.

As for `CCCCCc1cc(O)cc(O)c1`, the Potency result was “inactive”.

On to `COP(=S)(OC)Oc1ccc([N+](=O)[O-])cc1`, for which the Potency entry was “inactive”.

Take `O=C(NC(=O)c1c(F)cccc1F)Nc1ccc(Cl)cc1`: the Potency entry is “inactive”.

Consider `ClC1C(Cl)C(Cl)C(Cl)C(Cl)C1Cl` (stereo not given), for which the Potency entry is “inactive”.

`OCC(O)CO`: the Potency entry was “inactive”.

`Oc1ccc(-c2ccccc2)cc1`: the Potency result was “inactive”.

`c1ccc(NNc2ccccc2)cc1`: the Potency result is “inactive”.

As for `CCCCCCCCOC(=O)c1ccccc1C(=O)OCCCCCCCC`, the Potency result was “inactive”.

Turning to `CCN(N=O)C(N)=O`, the Potency result is “inactive”.

With `CCC(C)(C)c1ccc(O)cc1`, the Potency result is “inactive”.

As for `CCC(CC)Nc1c([N+](=O)[O-])cc(C)c(C)c1[N+](=O)[O-]`, the Potency entry was “inactive”.

With `CCC(C)c1cc([N+](=O)[O-])cc([N+](=O)[O-])c1O` (stereo not given), the Potency entry was “inactive”.

With `NC(=S)Nc1ccccc1`, the Potency result is “inactive”.

With `Cc1cccc(N)c1N`, the Potency entry is “inactive”.

For the compound `COP(=O)(OC)OC`, the Potency entry is “inactive”.

Turning to `CCOc1cc(Oc2ccc(C(F)(F)F)cc2Cl)ccc1[N+](=O)[O-]`, the Potency result was “inactive”.

For `Nc1c(Cl)cc([N+](=O)[O-])cc1Cl`, the Potency result is “inactive”.

Turning to `CC(C)N(C(=O)SCC(Cl)=C(Cl)Cl)C(C)C`, the Potency result was “inactive”.

Take `CCC(C)c1ccc(O)cc1` (stereo not given): the Potency result was “inactive”.

Regarding `c1cc(OCC2CO2)ccc1Cc1ccc(OCC2CO2)cc1` (stereo not given), the Potency entry is “inactive”.

For the compound `C=C(C)C(=O)OCC1CO1` (stereo not given), the Potency entry is “inactive”.

For the compound `CNC(=O)Oc1cccc2c1OC(C)(C)O2`, the Potency entry was “inactive”.
